According to PubChem BioAssay (Tox21):
Records with an inconclusive call do not appear. Values without a mark were called inactive. Active and inactive are the calls of the source. Unless noted, calls follow the shape of the full dose curve.

Test system: not listed separately
Assay: qHTS assay to identify small molecule antagonists of the sonic hedgehog signaling (Shh) pathway (AID 1259369); also: nearly all actives have a fitted effect of over 45% in size; also: potency is read from the fitted curve at half-maximal effect
Conditions: NIH/3T3 Gli1-Luc reporter, Shh antagonist, luminescence 24 h; series mostly up to 92.4 µM; activity change, negative = inhibition: at the top concentration
How it was run: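 Conditioned medium drives Shh signalling in 3T3Gli1-Luc cells; compounds in DMSO co-applied, 24hr at 37 C, then luciferase luminescence.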
% is scaled to controls: 0 for no effect and ±100 for the full control effect.

Compound | activity change, negative = inhibition | Potency
CCC(C)n1c(=O)[nH]c(C)c(Br)c1=O (stereo unspecified) | -24.1% | –
CN1CCC(O)(c2ccc(F)cc2)C(C(=O)c2ccc(F)cc2)C1 (stereo unspecified) | -24.1% [at 42.5 µM] | –
CC(=O)[C@H]1CC[C@H]2[C@@H]3CC[C@H]4C[C@H](O)CC[C@]4(C)[C@H]3C(=O)C[C@]12C | -16.1% [at 42.5 µM] | –
O=C(O)c1cccc(Cl)c1 | 26.7% | –
O=NN1CCN(N=O)CC1 | 19.4% | –
Nc1ccccc1Cl | 15.7% | –
CC1CCCCC1NC(=O)Nc1ccccc1 (stereo unspecified) | -2.75% | –
CC(C)NCC(O)c1ccc(N)c(C#N)c1 (stereo unspecified) | -9.23% [at 42.5 µM] | –
CCOP(=O)(OCC)OP(=O)(OCC)OCC | -0.845% | –
COC(=O)c1c(C(F)F)nc(C(F)(F)F)c(C2=NCCS2)c1CC(C)C | 0% | –
C[N+](C)=CCl | 0% | –
CC(=O)Nc1cc([As](=O)(O)O)ccc1O | 9.37% [at 42.5 µM] | –
CCOP(=S)(OCC)SCSP(=S)(OCC)OCC | -2.66% | –
C[C@]12CC[C@H]3[C@@H](CCC4=CC(=O)CC[C@@]43C)[C@@H]1CC[C@@H]2C(=O)O | 4.3% [at 42.5 µM] | –
CCC(=O)c1ccccc1 | 0% | –
C[C@@H]1CN(C2CCC(C#N)(c3ccc(F)cc3)CC2)CC[C@]1(C(=O)O)c1ccccc1 (stereo partly specified) | -1.29% [at 42.5 µM] | –
N#CCCC#N | -1.13% | –
CSc1ccc(C(=O)C(C)(C)N2CCOCC2)cc1 | 1.46% | –
c1ccc(N2CCNCC2)cc1 | 12.8% [at 42.5 µM] | –

Compound | activity change, negative = inhibition | Potency
CC(C)(C)OC(=O)c1ncn2c1[C@@H]1CCCN1C(=O)c1c(Br)cccc1-2 | -22.5% [at 42.5 µM] | –
CC(N)=S | 25.4% | –
Clc1cccc(N2CCNCC2)c1 | -8.72% [at 42.5 µM] | –
CCCCOC(=O)c1ccccc1N | 39.3% | –
COc1cc(C[C@@H](C)N)c(OC)cc1C | -25.2% | –
CNC(=O)Oc1ccccc1C1OCCO1 | -1.5% | –
CCOC(=O)NC(=S)Nc1ccccc1NC(=S)NC(=O)OCC | -7.88% | –
ClCC(Cl)(Cl)Cl | -3.01% | –
O=C(Cc1ccccc1)OCc1ccccc1 | -0.619% | –
CCCSC(=O)Cl | 15% | –
Cc1cc(C)c(C(=O)P(=O)(C(=O)c2c(C)cc(C)cc2C)c2ccccc2)c(C)c1 | 0.462% | –
C#C[C@]1(O)C=C[C@H]2[C@@H]3CCC4=CC(=O)CC[C@@H]4[C@H]3CC[C@@]21CC | – | 15 µM (active)
CCCCC(=O)Cl | -4.15% | –
O=c1oc2ccccc2c(O)c1C1CCCc2ccccc21 (stereo unspecified) | -14.5% | –
CCCCc1c(C)nc(NCC)[nH]c1=O | 4.43% | –
OC(Cn1cncn1)(c1ccc(F)cc1)c1ccccc1F (stereo unspecified) | -14.6% | –
CC(CC(C#N)(c1ccccc1)c1ccccc1)N(C)C (stereo unspecified) | -22.5% | –
CNCC(=O)c1ccc(O)c(O)c1 | -9.59% [at 42.5 µM] | –
CCN(Cc1ccc(Cl)nc1)/C(=C/[N+](=O)[O-])NC | 8.91% [at 42.5 µM] | –

Biological target: Estrogen receptor beta (Homo sapiens) (UniProt Q92731)
Assay: qHTS assay to identify small molecule agonists of the estrogen receptor beta (ER-beta) signaling pathway (AID 1259377; active = well fitted activation curve with a large enough effect in the signal ratio in the repeat runs, not every such curve was filed as active; the % refers to the signal ratio)
Conditions: ER-beta-UAS-bla HEK293T, beta-lactamase FRET ratio, 16 h; series mostly up to 92.4 µM; activation: at the top concentration
How it was run: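 Reporter cells (HEK293T, ER-beta-UAS-bla) receive compounds or DMSO after a 6 hr pre-incubation. They then incubate 16 hr at 37C/5% CO2, and fluorescence from LiveBLAzer B/G substrate is measured after 2 hours at room temperature.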

Sequence of Estrogen receptor beta (Homo sapiens) (Q92731 whole entry, looked up): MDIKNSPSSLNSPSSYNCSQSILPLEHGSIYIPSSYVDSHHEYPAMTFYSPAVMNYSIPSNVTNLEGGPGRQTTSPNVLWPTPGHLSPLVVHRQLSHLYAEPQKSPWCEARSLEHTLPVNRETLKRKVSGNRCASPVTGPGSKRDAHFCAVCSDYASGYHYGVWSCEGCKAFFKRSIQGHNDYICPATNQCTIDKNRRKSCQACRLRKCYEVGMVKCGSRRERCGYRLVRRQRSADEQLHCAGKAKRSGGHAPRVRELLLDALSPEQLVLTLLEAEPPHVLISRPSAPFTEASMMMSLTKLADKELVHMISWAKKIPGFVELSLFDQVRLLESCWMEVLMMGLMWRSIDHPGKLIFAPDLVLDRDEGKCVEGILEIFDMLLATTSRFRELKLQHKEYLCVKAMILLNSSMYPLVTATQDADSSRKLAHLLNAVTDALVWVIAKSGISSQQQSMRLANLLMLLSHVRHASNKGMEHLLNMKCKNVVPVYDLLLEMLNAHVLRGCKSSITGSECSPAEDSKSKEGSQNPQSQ

Compound | activation
CCC(C)n1c(=O)[nH]c(C)c(Br)c1=O (stereo unspecified) | 4.17%
CN1CCC(O)(c2ccc(F)cc2)C(C(=O)c2ccc(F)cc2)C1 (stereo unspecified) | 7.59% [at 42.5 µM]
CC(=O)[C@H]1CC[C@H]2[C@@H]3CC[C@H]4C[C@H](O)CC[C@]4(C)[C@H]3C(=O)C[C@]12C | -0.657% [at 42.5 µM]
O=C(O)c1cccc(Cl)c1 | 1.02%
CC1CCCCC1NC(=O)Nc1ccccc1 (stereo unspecified) | 5.31%
CC(C)NCC(O)c1ccc(N)c(C#N)c1 (stereo unspecified) | -0.599% [at 42.5 µM]
COC(=O)c1c(C(F)F)nc(C(F)(F)F)c(C2=NCCS2)c1CC(C)C | -1.17%
C[N+](C)=CCl | -0.422%
CC(=O)Nc1cc([As](=O)(O)O)ccc1O | -0.63% [at 42.5 µM]
CCOP(=S)(OCC)SCSP(=S)(OCC)OCC | 0.524%
C[C@]12CC[C@H]3[C@@H](CCC4=CC(=O)CC[C@@]43C)[C@@H]1CC[C@@H]2C(=O)O | 0.612% [at 42.5 µM]
CCC(=O)c1ccccc1 | 0.964%
C[C@@H]1CN(C2CCC(C#N)(c3ccc(F)cc3)CC2)CC[C@]1(C(=O)O)c1ccccc1 (stereo partly specified) | 5.27% [at 42.5 µM]
N#CCCC#N | -0.193%
CSc1ccc(C(=O)C(C)(C)N2CCOCC2)cc1 | 2.27%
c1ccc(N2CCNCC2)cc1 | 4.69% [at 42.5 µM]
CC(C)(C)OC(=O)c1ncn2c1[C@@H]1CCCN1C(=O)c1c(Br)cccc1-2 | -0.473% [at 42.5 µM]

Compound | activation
CC(N)=S | 1.27%
Clc1cccc(N2CCNCC2)c1 | -0.795% [at 42.5 µM]
CCCCOC(=O)c1ccccc1N | 8.79%
COc1cc(C[C@@H](C)N)c(OC)cc1C | 0.247%
CCOC(=O)NC(=S)Nc1ccccc1NC(=S)NC(=O)OCC | 2.17%
ClCC(Cl)(Cl)Cl | 14.3%
O=C(Cc1ccccc1)OCc1ccccc1 | -0.811%
Cc1cc(C)c(C(=O)P(=O)(C(=O)c2c(C)cc(C)cc2C)c2ccccc2)c(C)c1 | 3.18%
C#C[C@]1(O)C=C[C@H]2[C@@H]3CCC4=CC(=O)CC[C@@H]4[C@H]3CC[C@@]21CC | -0.272% [at 42.5 µM]
CCCCC(=O)Cl | -0.932%
O=c1oc2ccccc2c(O)c1C1CCCc2ccccc21 (stereo unspecified) | 0.095%
CCCCc1c(C)nc(NCC)[nH]c1=O | 7.75%
OC(Cn1cncn1)(c1ccc(F)cc1)c1ccccc1F (stereo unspecified) | 2.73%
CC(CC(C#N)(c1ccccc1)c1ccccc1)N(C)C (stereo unspecified) | -2.96%
CNCC(=O)c1ccc(O)c(O)c1 | 5.19% [at 42.5 µM]
CCN(Cc1ccc(Cl)nc1)/C(=C/[N+](=O)[O-])NC | 6.55% [at 42.5 µM]
